Our source for the growth inhibition values is PubChem BioAssay (NCI).

The nature of assay [1]: NCI Yeast Anticancer Drug Screen. Data for the rad50 strain (AID 155).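 Note: 0% = growth of vehicle-only cultures of the same strain.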 The note with it: S. cerevisiae rad50 strain growth inhibition; at 50.0 µM; active compounds read high. In outline:
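Genetically altered yeast (DNA repair pathway); compound treatment; growth inhibition vs vehicle ctrl.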

The nature of assay [2]: NCI Yeast Anticancer Drug Screen. Data for the mec2-1 strain (AID 157). The note with it: S. cerevisiae mec2-1 strain, at 50.0 µM, active compounds read high. In outline:
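Cells of the genetically defined mec2-1 yeast strain are incubated with test compound. Inhibition of growth is calculated against vehicle-treated controls.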

Assay [3] can be described thus: NCI Yeast Anticancer Drug Screen. Data for the sgs1 mgt1 strain (AID 161).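 Note: 0% = growth of cultures given vehicle only.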 The note with it: S. cerevisiae sgs1 mgt1 strain, at 50.0 µM, active compounds read high. In outline:
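Genetically altered yeast, compound exposure, growth inhibition relative to vehicle.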

Assay [4] in a line: NCI Yeast Anticancer Drug Screen. Data for the cln2 rad14 strain (AID 165).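 Note: 0% = growth equal to vehicle treated cultures.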 The note with it: S. cerevisiae cln2 rad14 strain, at 50.0 µM, active compounds read high. In outline: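 The screen exposed genetically defined yeast (cln2 rad14) to test compounds and scored growth inhibition relative to vehicle-treated controls.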
Assay [5] in a line: NCI Yeast Anticancer Drug Screen. Data for the bub3 strain (AID 167). Particulars: S. cerevisiae bub3 mutant strain, at 50.0 µM, active compounds read high. In outline: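 Yeast carrying a defined mutation is treated with each compound, and growth is compared with that of vehicle-exposed cells to give inhibition.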
Assay [6] can be described thus: NCI Yeast Anticancer Drug Screen. Data for the mlh1 rad18 strain (AID 175). Particulars: S. cerevisiae mlh1 rad18 strain growth inhibition; at 50.0 µM; active compounds read high. In outline: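 Compound-treated yeast growth, normalised to vehicle controls. Strain bears defined DNA repair mutations.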

The structures appear in SMILES notation. Compounds without any hit were thinned out: in the full panel of roughly 79,000, 15% have a hit. Unmarked numbers belong to inactive results. The source made the active and inactive calls. Cut-off read from the data, not from the text of the source: active = growth inhibition above about 70%; inactive = the rest.

Consider `C1CCCCCC2=C(CCCC1)CCCO2`, for which the growth inhibition is 7.4% in assay [1]; -7.5% in assay [2]; 2.35% in assay [3]; -19.3% in assay [4]; 10.2% in assay [5]; 0.2% in assay [6].
Consider `COc1cc(NCCNCC(C)(C)C)c2ncccc2c1`, for which the growth inhibition is 11.7% in assay [1]; 18.7% in assay [2]; 22.1% in assay [3]; 11.8% in assay [4]; 33.5% in assay [5]; 0.5% in assay [6].
Consider `OCC(O)C(O)C(OC1OC(CO)C(O)C(O)C1O)C(O)CO` (stereo not given), for which the growth inhibition in assay [1] is -1.05%; in assay [2], 37.8%; in assay [3], 26.9%; in assay [4], -2.2%; in assay [5] it was 13.8%; in assay [6] it was -3.2%.
For `CC(=O)/C(=C\I)c1ccccc1`, the growth inhibition in assay [1] was 87.8% (active); in assay [2] it was 91.8% (active); in assay [3], 85.4% (active); in assay [4] it was 89.9% (active); in assay [5], 89.5% (active); in assay [6], 85.5% (active).
Regarding `COc1ccc(C2C3=C(CCCC3=O)N(c3ccccc3)C3=C2C(=O)CCC3)cc1`, the growth inhibition is -67% in assay [1]; -18.4% in assay [2]; 3.3% in assay [3]; 19.9% in assay [4]; 7.4% in assay [5]; -27.5% in assay [6].
Take `CC1(C)OC(=O)ON(Cc2ccccc2)C1=O`: the growth inhibition in assay [1] was -4.45%; in assay [2], -2.85%; in assay [3] it was 2.2%; in assay [4], 2.35%; in assay [5] it was 3.3%; in assay [6] it was -13.4%.
Take `c1ccc(N2CCCC2(c2ccccc2)c2ccccc2)cc1`: the growth inhibition was 29.1% in assay [1]; 11.3% in assay [2]; 47.1% in assay [3]; -11.8% in assay [4]; 22.9% in assay [5]; 28.4% in assay [6].
Turning to `Cc1ncc([N+](=O)[O-])cc1C(=O)O`, the growth inhibition is 1% in assay [1]; 10% in assay [2]; -0.75% in assay [3]; -7.1% in assay [4]; 5.7% in assay [5]; -1.45% in assay [6].
Take `COc1cc2c(C)cc(O)cc2c2cc(O)c(C)cc12`: the growth inhibition was 22.6% in assay [1]; -1.55% in assay [2]; -10.3% in assay [3]; -5.9% in assay [4]; -9.9% in assay [5]; 91.8% (active) in assay [6].
`COc1ccc(OC)c(COC(=O)c2ccccc2)c1COC(=O)c1ccccc1`: the growth inhibition in assay [1] is 26.1%; in assay [2], 3.9%; in assay [3], 20.2%; in assay [4] it was 4.2%; in assay [5], 1.6%; in assay [6] it was 5.7%.
In the case of `COc1ccccc1C(=O)N(C)c1ccc(Cl)c(C(=O)OC(C)C)c1`, the growth inhibition in assay [1] is 30.9%; in assay [2] it was 24.7%; in assay [3], 46.4%; in assay [4] it was 37.7%; in assay [5], 44.5%; in assay [6] it was 6.85%.
For the compound `COc1ccc(OC(C)C(=O)O)cc1` (stereo not given), the growth inhibition was 13.2% in assay [1]; 10.5% in assay [2]; 3.5% in assay [3]; -31.5% in assay [4]; 13.3% in assay [5]; 6.25% in assay [6].
With `COc1cc(C(=O)O)c(C(=O)O)cc1OC`, the growth inhibition in assay [1] is 2.6%; in assay [2] it was 21.4%; in assay [3], 20.5%; in assay [4], -29.1%; in assay [5] it was 2.45%; in assay [6], 0.5%.
As to `CC1=CC(=O)C(O)C2(C)C(CCC3(C)OCCO3)C=C(O[Si](C)(C)C(C)(C)C)CC12` (stereo not given), the growth inhibition in assay [1] was 21.6%; in assay [2], -2.5%; in assay [3] it was 1.2%; in assay [4] it was 18.4%; in assay [5] it was 5.15%; in assay [6] it was 7%.
As to `O=C(NC1c2ccccc2CCc2ccccc21)C(F)(F)F`, the growth inhibition is 27.7% in assay [1]; -7.75% in assay [2]; 14.5% in assay [3]; 3.05% in assay [4]; 15.3% in assay [5]; 22.6% in assay [6].
For the compound `[O-]c1c[n+](-c2cc(Cl)ccc2Cl)no1`, the growth inhibition was 11.2% in assay [1]; 2.9% in assay [2]; -3.4% in assay [3]; 4.8% in assay [4]; -1.4% in assay [5]; 2.55% in assay [6].
For the compound `CCOC(=O)CC(c1ccc2c(c1)OCO2)c1cc(OC)c(OC)c(OC)c1` (stereo not given), the growth inhibition was -7.65% in assay [1]; 24.9% in assay [2]; -3% in assay [3]; 0.45% in assay [4]; 29.1% in assay [5]; 3.2% in assay [6].
On to `N#Cc1nc(/C=C/c2nc(C#N)c(N)o2)oc1N`, for which the growth inhibition in assay [1] is -34.5%; in assay [2], -28.7%; in assay [3], -5.25%; in assay [4] it was 9.25%; in assay [5], 8.4%; in assay [6], -0.95%.
In the case of `C/C(=N/OCCC(=O)O)C1CC1`, the growth inhibition was -2.85% in assay [1]; -1.65% in assay [2]; -1.35% in assay [3]; 11.8% in assay [4]; 7.9% in assay [5]; -17.6% in assay [6].
In the case of `CC(C)(C)NC(=O)Oc1cccnc1`, the growth inhibition in assay [1] is 7.1%; in assay [2], -4.6%; in assay [3], -12.6%; in assay [4], -42.4%; in assay [5] it was 27.6%; in assay [6], 8%.
